NPC1 promoter act – NPC1 promoter activation; Huh7 NPC1 promoter luciferase reporter, 24 h; Potency, µM (titrated, usually from 9.22 µM), for the others: top-dose activation, hits mostly activators; 320,000 compounds, 2.4% hits; further: % of control where 0% means no effect; nearly all actives have a fitted effect of over 60% in size
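Huh7 cells stably carrying NPC1 promoter–luciferase, plated in Opti-MEM with 10% FBS for 2 h, were exposed to compound in DMSO for 24 h at 37 °C; luciferase reagent was added for 10 min and luminescence read.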
SMN2 splice enh – SMN2 splice variant enhancement; HEK293 SMN2-luciferase splicing reporter, luminescence, 30-36 h; Potency, µM (doses to about 46.1 µM), without a hit: at the top dose activity change, positive = activation, usual class: activators; AID 1458; 210,000 compounds, 2.8% hits; further: % of control where 0% means no effect; nearly all actives have a fitted effect of over 55% in size
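HEK293 cells carry an SMN2 […]–luciferase reporter in which exon 7 inclusion puts luciferase in frame. Cells were plated 10-12 h before compound addition, then incubated 30-36 h at 37C. ONE-Glo luminescence was read; sodium butyrate at 4.5 mM final served as control.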
ELG1 DNA repair – blocks ELG1-dependent DNA repair in HEK293T cells | HEK293T ELG1-luciferase reporter, luminescence, 16 h; DNA damage induced by 5-fluorouridine | Potency, µM (series often up to 46.1 µM), without a hit: top-dose activity change, negative = inhibition, actives largely listed as inhibitors | 330,000 compounds, 2.3% hits | AID 504467; further: on the % scale 0 is the no-effect control and ±100 the full control effect; nearly all actives have a fitted effect of over 55% in size
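Cells (2,000 per well) received 5-fluorouridine plus test compound or DMSO and were incubated 16 hr at 37 °C, 5% CO2. Luciferase activity was read by luminescence 30 min after ONE-Glo addition; signal suppression marked inhibition of damage-induced ELG1 function.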
Rab9 prom act – Rab9 promoter activation; AID 485297; Potency, µM (doses to about 9.22 µM), for the others: top-dose activation, negative = inhibition, hits mostly activators; 320,000 compounds, 2.8% hits; Huh7 Rab9 promoter-luciferase reporter, luminescence, 24 h; further: % of control where 0% means no effect; nearly all actives have a fitted effect of over 60% in size
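Cell-based reporter: Huh7 stable for Rab9 promoter-driven luciferase, plated in reduced-serum medium with 10% FBS at 1500 cells/well, compound-treated 24 h at 37 °C, luminescence read after 10 min reagent.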
FLuc counter – firefly luciferase modulation, counter-screen for miR-21 project | P08659 | purified FLuc, Km substrates, luminescence inhibition | Potency, µM (highest dose often 57.5 µM), inactives show at the highest dose activity change, negative = inhibition, usual class: inhibitors | 360,000 compounds, 6.9% hits;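 further: plate controls were vehicle for no effect and reference inhibitor for full effect; nearly all actives have a fitted effect of over 55% in size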
Target sequence (P08659 whole entry, looked up): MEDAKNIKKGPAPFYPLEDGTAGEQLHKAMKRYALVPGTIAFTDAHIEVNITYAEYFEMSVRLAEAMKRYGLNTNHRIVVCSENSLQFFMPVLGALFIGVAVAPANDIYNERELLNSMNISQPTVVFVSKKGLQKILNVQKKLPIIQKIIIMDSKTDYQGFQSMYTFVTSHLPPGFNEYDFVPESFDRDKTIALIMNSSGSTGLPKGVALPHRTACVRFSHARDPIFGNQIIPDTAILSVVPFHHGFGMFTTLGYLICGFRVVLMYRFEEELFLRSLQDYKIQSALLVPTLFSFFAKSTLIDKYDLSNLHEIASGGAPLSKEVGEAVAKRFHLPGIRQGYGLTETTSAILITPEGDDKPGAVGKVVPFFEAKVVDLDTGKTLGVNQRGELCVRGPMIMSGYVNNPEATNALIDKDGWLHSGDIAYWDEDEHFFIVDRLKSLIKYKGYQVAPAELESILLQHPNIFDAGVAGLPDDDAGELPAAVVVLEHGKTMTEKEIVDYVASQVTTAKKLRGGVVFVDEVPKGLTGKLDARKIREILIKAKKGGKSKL
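Biochemical qHTS of compounds, final roughly 60 µM downward over six points, against 10 nM purified firefly luciferase using Km concentrations of substrates (10 uM D-luciferin, 10 uM ATP) in Tris acetate pH 7.5 buffer; luminescence output.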
ELG1 genotoxic – genotoxicity induction in ELG1-luciferase HEK293T cells; HEK293T ELG1-luciferase reporter, luminescence, 16 h; Potency, µM (series often up to 46 µM), inactives show at the highest dose activity change, positive = activation, most hits filed as activators; 330,000 compounds, 1.3% hits; AID 504466; further: % of control where 0% means no effect; nearly all actives have a fitted effect of over 60% in size
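After overnight (16 hr) compound treatment at 37 °C, ELG1-luciferase HEK293T cells were lysed with ONE-Glo; luminescence quantified 30 min later at room temperature.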
Numbers without * were called inactive; [ ] = remark or other dose. This is a sample that favours compounds with a hit; in the whole collection about 9.3% have one here. The call rests on the fitted dose curve; in most records, active means well fitted curve in the direction sought with a large enough effect; inconclusive means small, poorly fitted or top-dose-only effect, or another doubt; inactive means no such curve, though single readings can be large; an effect the other way counts as inactive or inconclusive. Potency means the concentration at half of the fitted maximal effect.

Results for O=C(CCN1C(=O)/C(=C/C=C/c2ccccc2)SC1=S)Nc1cccnc1 ?
NPC1 promoter act: 25%; SMN2 splice enh: inconclusive; ELG1 DNA repair: inconclusive; Rab9 prom act: inconclusive; FLuc counter: 1.1µM*; ELG1 genotoxic: inconclusive

Results for Cc1ccc(Cc2c(C)nc3c(-c4ccccc4)c(C)[nH]n3c2=O)cc1 ?
SMN2 splice enh: -1%; FLuc counter: 0%

What do the screens show for `Cc1ccc(NC(=O)COc2cccc(-n3cnnn3)c2)cc1S(=O)(=O)N1CCOCC1`?
NPC1 promoter act: -1%; ELG1 DNA repair: inconclusive; Rab9 prom act: -9%; FLuc counter: -3%; ELG1 genotoxic: -9%

How did O=C(NCC1CCCO1)c1cn(-c2ccccc2)nc1-c1ccccc1 (configuration not stated) do in these assays?
NPC1 promoter act: 14%; ELG1 DNA repair: -8%; Rab9 prom act: 3%; FLuc counter: 6.7µM*; ELG1 genotoxic: -2%

Results for COc1ccc(NC(=O)c2ncn[nH]2)cc1 ?
NPC1 promoter act: 14%; SMN2 splice enh: 11%; ELG1 DNA repair: inconclusive; Rab9 prom act: 22%; FLuc counter: 15µM*; ELG1 genotoxic: 8%

What do the screens show for `O=C(/C=C\Nc1ccccn1)c1ccc(Cl)cc1`?
NPC1 promoter act: 0.28µM*; SMN2 splice enh: 1µM*; ELG1 DNA repair: inconclusive; Rab9 prom act: 0.1µM*; FLuc counter: 0.19µM*; ELG1 genotoxic: inconclusive

Results for COCCn1c(C)cc(C(=O)COC(=O)c2ccc(NC(=O)CC#N)cc2)c1C ?
NPC1 promoter act: 2.8µM*; SMN2 splice enh: 11µM*; ELG1 DNA repair: inconclusive; Rab9 prom act: 2.2µM*; FLuc counter: 11µM*; ELG1 genotoxic: inconclusive

Results for CCOc1ccccc1NC(=O)CSc1nc(=O)[nH]c2c1CCCC2 ?
FLuc counter: -1%

Results for CN1CCN(C(=O)CN(C2CCCCC2)S(=O)(=O)c2ccc(Br)cc2)CC1 ?
NPC1 promoter act: -1%; ELG1 DNA repair: -2%; Rab9 prom act: -1%; FLuc counter: -1%; ELG1 genotoxic: 2%

How did O=C1Nc2ccccc2S/C1=C/NCc1ccccc1Cl do in these assays?
NPC1 promoter act: 4%; SMN2 splice enh: 2%; ELG1 DNA repair: -8%; Rab9 prom act: 12%; FLuc counter: 19µM*; ELG1 genotoxic: 1%

What do the screens show for `COc1ccc(C(=O)Nc2nnc(SCC(=O)NCC3CCCO3)s2)cc1OC` (configuration not stated)?
NPC1 promoter act: 21%; ELG1 DNA repair: 3%; Rab9 prom act: 15%; FLuc counter: 12µM*; ELG1 genotoxic: 24%

What do the screens show for `COc1ccc(CNC(=O)Cc2ccc(NC(=O)C3=C(C)OCCS3)cc2)cc1`?
NPC1 promoter act: 24%; ELG1 DNA repair: inconclusive; Rab9 prom act: inconclusive; FLuc counter: 1.2µM*; ELG1 genotoxic: 16µM*

What do the screens show for `O=C(C[C@H]1C/C=C\CC[C@H](Cc2ccc(F)cc2)C(=O)OC[C@H]2CCCN2C1=O)N[C@H](CO)Cc1ccccc1`?
ELG1 DNA repair: 23µM*; ELG1 genotoxic: -7%

How did COC(=O)CCCC1=CC2=C(c3ccccc3)C(=O)C(C)(OC(=O)C3CCCC3)C(=O)C2=CN1CCCOC(C)C (configuration not stated) do in these assays?
SMN2 splice enh: 0%[9.22 µM]

How did CC(C)Oc1ccccc1C1Nc2ccccc2C(=O)N1c1ccc2c(c1)OCCO2 (configuration not stated) do in these assays?
NPC1 promoter act: 0.79µM*; SMN2 splice enh: 7.9µM*; ELG1 DNA repair: inconclusive; Rab9 prom act: 1.1µM*; FLuc counter: 13µM*; ELG1 genotoxic: inconclusive

How did Cc1ccc(OCCNC(=O)C2CC(=O)N(Cc3ccccc3)C2)cc1 (configuration not stated) do in these assays?
NPC1 promoter act: -2%; ELG1 DNA repair: 3%; Rab9 prom act: 6%; FLuc counter: 4%; ELG1 genotoxic: -2%

Results for CC(=O)c1ccc(OCc2cc(C(=O)N3CCC(c4ccncc4)CC3)no2)cc1 ?
NPC1 promoter act: -14%; ELG1 DNA repair: 0%; Rab9 prom act: -16%; FLuc counter: 0%; ELG1 genotoxic: 9%

How did CCOC(=O)c1cc(-c2ccccc2)n(-c2cccc(C(=O)Nc3cccc(SC)c3)c2)c1C do in these assays?
FLuc counter: 2%

How did C=CCc1c(C)nc(-c2ccccc2)nc1N/N=C(\C)c1ccccc1 do in these assays?
NPC1 promoter act: 0%; SMN2 splice enh: -10%; ELG1 DNA repair: inconclusive; Rab9 prom act: -1%; FLuc counter: 17µM*; ELG1 genotoxic: 0%

What do the screens show for `Cn1nnnc1SCc1ccc(CSc2nnnn2C)cc1`?
NPC1 promoter act: -3%; SMN2 splice enh: -15%; ELG1 DNA repair: -6%; Rab9 prom act: -3%; FLuc counter: 2%; ELG1 genotoxic: -2%

How did CC(C)(C)c1ccccc1NC(=O)c1c(O)c2cccc3c2n(c1=O)CC3 do in these assays?
NPC1 promoter act: 15%; SMN2 splice enh: -18%; ELG1 DNA repair: -13%; Rab9 prom act: inconclusive; FLuc counter: inconclusive; ELG1 genotoxic: -7%

What do the screens show for `Cc1cccc(NC(=O)N2CCC(NC(=O)C3CCCCC3)CC2)c1`?
NPC1 promoter act: -2%; ELG1 DNA repair: 2%; Rab9 prom act: -4%; FLuc counter: -2%; ELG1 genotoxic: -1%

Results for Cc1ccccc1N=Nc1c(C)[nH]n(C(N)=S)c1=O ?
NPC1 promoter act: 10%; SMN2 splice enh: -3%; ELG1 DNA repair: inconclusive; Rab9 prom act: 1%; FLuc counter: inconclusive; ELG1 genotoxic: 0%

Results for CCCn1nnc(NC(=O)c2ccc3ccccc3c2)n1 ?
NPC1 promoter act: inconclusive; ELG1 DNA repair: inconclusive; Rab9 prom act: inconclusive; FLuc counter: 15µM*; ELG1 genotoxic: 3%

What do the screens show for `Cc1nn(C)cc1C(=O)Nc1cc(Oc2ccc(Cl)cc2)cc([N+](=O)[O-])c1`?
NPC1 promoter act: -3%; SMN2 splice enh: -16%; ELG1 DNA repair: -3%; Rab9 prom act: -6%; FLuc counter: 0%; ELG1 genotoxic: 1%

Results for C/C(=N\N1CCN(Cc2ccc(Cl)cc2)CC1)c1ccc([N+](=O)[O-])cc1 ?
NPC1 promoter act: -4%; ELG1 DNA repair: 16µM*; Rab9 prom act: -19%; FLuc counter: 0%; ELG1 genotoxic: -5%

Results for COc1ccccc1C(=O)Nc1ccc(N2CCCCC2)cc1 ?
NPC1 promoter act: inconclusive; SMN2 splice enh: 18µM*; ELG1 DNA repair: inconclusive; Rab9 prom act: 4µM*; FLuc counter: 2.7µM*; ELG1 genotoxic: 2.9µM*

Compound activity deposited in PubChem by National Center for Advancing Translational Sciences (NCATS).
